Common to all, as to test: NCI-60 one-dose screen, 48 h (100 = growth as untreated, 0 = no growth, -100 = all killed)
What all share (settings): 10 µM unless noted

The subject of test [1] is SR leukemia.
The test system of test [2] is RPMI-8226 leukemia.
The test system of test [3] is OVCAR-8 ovarian.
Test [4] deals with OVCAR-5 ovarian.
Test [5] deals with OVCAR-4 ovarian.
The test system of test [6] is SK-OV-3 ovarian.
For test [7], the system named is IGROV1 ovarian.
The subject of test [8] is OVCAR-3 ovarian.
Test [9] relates to HS 578T breast.
Test [10] concerns NCI/ADR-RES ovarian.
Test [11] concerns T-47D breast.
Test [12] deals with MDA-MB-435 melanoma.
Test [13] deals with SW-620 colon.
Test [14] concerns MCF7 breast.
The test system of test [15] is HCT-116 colon.
Test [16] concerns KM12 colon.
Test [17] relates to BT-549 breast.
In test [18] the test system is HCC-2998 colon.

From PubChem BioAssay (NCI) come the findings set out here.

SMILES strings stand for the structures. About 83,000 compounds went through this panel and 20% of them were active in at least one assay; those are over-represented in the sample as a whole.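 48-hour exposure, single concentration, 96-well plates; percent growth endpoint where 0 means no net growth. Active: below 10.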 Unmarked numbers belong to inactive results. Activity calls are given as the source filed them.

On to `CCOC(=O)N1CCN(c2nc(Nc3cc(C)[nH]n3)c3ccccc3n2)CC1`, for which the growth in [1] was 17.3%; in test [2], 37.3%; in test [3], 74%; in test [4] it was 55.9%; in test [5], 49.5%; in test [6], 47.8%. Besides, the growth in test [7] was 35.6%; in test [8], 55.3%; in test [9] it was 29.6%; in test [10] it was 55.4%; in test [11] it was 37.4%; in test [12], 14%. Besides, the growth in test [13] is 41.8%; in test [14], 27.5%; in [15], 34.1%; in test [16], 21.4%.

For `COc1ccc(C(=O)/C=C/c2c(Cl)c3c(c(OC)c2Cl)OCC(=O)N3)cc1`, the growth is 3.68% (active) in [1]; 3.79% (active) in test [2]; 6.16% (active) in test [3]; 76.8% in [4]; 47.2% in test [5]; 63.1% in test [7]. Moreover, the growth is 10.9% in [8]; 39.4% in test [9]; 19.4% in [10]; 25.1% in test [11]; -14.8% (active) in test [17]; 7.18% (active) in [12]. Also, the growth in test [13] is 17.7%; in test [14], 14.9%; in test [15] it was 11.4%; in [18] it was 41.8%; in [16], 15.9%.

`COc1cc(C(=O)/C=C/c2c(C)n([O-])c3ccc(C)cc3[n+]2=O)cc(OC)c1OC`: the growth in [1] is -35.2% (active); in test [2] it was -17.3% (active); in test [3], 5.36% (active); in test [4] it was 78.3%; in test [5], 36.9%; in test [6], 96%. For the same compound, the growth in test [7] was 73.7%; in [8], 13.2%; in test [9] it was 52.8%; in test [11], 17.6%; in test [17] it was 76.7%; in test [13], 0.477% (active). For the same compound, the growth in test [14] was 29.4%; in [15], 15%; in [18], 104%; in test [16] it was 34.8%.

In the case of `COc1ccc(S(=O)(=O)NCCCNc2nccc(-c3c(-c4cccc(N)c4)nc4sccn34)n2)cc1`, the growth in [1] was 86.4%; in [2] it was 84%; in test [3], 93.5%; in test [4] it was 134%; in test [5], 97.1%; in [6], 112%. Further, the growth in test [7] is 87.1%; in [8] it was 94.5%; in test [9], 93.9%; in test [11], 63%; in [17], 102%; in [12] it was 70.2%. In addition, the growth in test [13] is 138%; in test [14] it was 69.3%; in test [15] it was 99.2%; in test [18], 144%; in test [16], 39.4%.

Regarding `COc1cccc(-c2nc3sccn3c2-c2ccnc(NCCCNS(=O)(=O)c3ccc(Cl)cc3)c2)c1`, the growth in [1] is 50%; in test [2], 9.05% (active); in [3], 31.1%; in test [4], 90.6%; in test [5], 43.1%; in test [6], 75.3%. The growth in [7] was 42%; in test [8] it was 51.3%; in test [9], 65.3%; in [11], 2.4% (active); in test [17], 34.4%; in test [12], 38.4%. In addition, the growth in test [13] was 58.3%; in test [14], 34.6%; in [15], 44%; in test [16], 43.5%.

`CN(C)CCCC(=O)Nc1ccc(Cn2nnc3c2C(=O)c2nnn(Cc4ccc(NC(=O)CCCN(C)C)cc4)c2C3=O)cc1`: the growth in test [1] is 74.7%; in [2], 76.1%; in test [3] it was 86.6%; in test [4] it was 115%; in test [5] it was -98.6% (active); in [6], 89.8%. The growth is 57.3% in test [7]; 4.3% (active) in test [8]; 112% in [9]; -5.44% (active) in [11]; 80.5% in test [17]; -83.7% (active) in test [12]. Also, the growth was 52.3% in [13]; -40% (active) in test [14]; 6.95% (active) in test [15]; 59.3% in [18]; 81.4% in test [16].

`Cn1cc(-c2nc(-c3c[nH]c4ccccc34)cs2)c2cccnc21`: the growth in test [1] was 23%; in [2] it was 14.4%; in [3] it was 37.9%; in test [4], 54.4%; in test [5], 45.5%; in test [6], 38.7%. For the same compound, the growth in [7] is 44.5%; in [8], 7.04% (active); in [9] it was 38.6%; in [10] it was 20.4%; in test [11], 0.223% (active); in test [12] it was 1.86% (active). Moreover, the growth is 32% in [13], 26.3% in test [15], 54.7% in test [18] and 27.4% in [16].

Consider `CN1CCN(Cc2ccc(NC(=O)c3[nH]ncc3Nc3ncnc4c3CCC4)cc2)CC1`, for which the growth in test [1] is -18.6% (active); in test [2], -9.23% (active); in [3], 11.9%; in test [4] it was -0.195% (active); in [5] it was 6.83% (active); in test [6], 24.5%. In addition, the growth in [7] is 19.2%; in test [8], -5.87% (active); in test [9], 16.1%; in test [11], 32.3%; in test [17], -7.15% (active); in [12] it was 29.6%. Moreover, the growth in test [13] is 7.76% (active); in test [14], 11.3%; in test [15] it was 5.79% (active); in test [18] it was 13.1%; in test [16] it was 6.55% (active).

For `CCN(CC)CCCNc1cc(OC)cc2nc3cc(Cl)ccc3nc12`, the growth in test [1] was -34.6% (active); in test [2], -14.3% (active); in test [3], -8.47% (active); in [4], -39.3% (active); in [5] it was -11% (active); in test [6], 6.29% (active). Also, the growth in test [7] was -29.9% (active); in test [8] it was -48.9% (active); in [9], 23.3%; in [10], -50.2% (active); in test [11] it was 29.8%; in [12] it was -90.4% (active). The growth was -36.9% (active) in [13]; -2.19% (active) in [14]; -91.8% (active) in [15]; 27.5% in test [18]; -51.4% (active) in [16].
